This is an account of results in the supplement of paper PMC7411054.

Settings in all cases: treatment time: 24 h
Assay [1] has as its system A549-GM130-SQSTM1. Description: lowest phenotypically active concentration; higher = less potent. The gist of the method:
(§1)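 Each of fifteen gene-edited A549, HepG2 and WPMY1 reporter lines, marked with BFP for segmentation and GFP and RFP/FusionRed, was treated in four wells at 0.3, 1, 3 or 9 µM for 24 h prior to live imaging. Normalisation of per-well live-cell features used solvent control wells. Deviation needed ≥3 of 4 wells beyond the 95th percentile of control Euclidean distances, and reproducibility needed a median replicate Pearson correlation above the 95th percentile of non-replicates. Both were required for phenotypic activity.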

Assay [2] deals with HepG2-GM130-SQSTM1. Described as above. The gist of the method:
as §1

Assay [3] deals with HepG2-TUBA1B-RELA. Described as above. The method in brief:
as §1

The subject of assay [4] is WPMY1-GM130-SQSTM1. The assay is described as above. The method in brief:
as §1

Assay [5] deals with WPMY1-TP53BP1-CLTA. Described as above. The gist of the method: as §1
For the next assay, the system named is A549-ACTB-RAB5A. Put plainly: phenotypically active (imaging signature differs from DMSO and reproducible) at any of 0.3-9 uM (binary (1 = active, 0 = inactive)); higher = active. The method in brief:
as §1

Another assay has as its system A549-CANX-COX4. The description is as above. The gist of the method:
as §1

Assay [6] relates to A549-GM130-SQSTM1. Described as above. The method in brief: as §1
The subject of the next assay is A549-TP53BP1-CLTA. The description is as above. The gist of the method:
as §1

The next assay relates to A549-TUBA1B-RELA. The description is as above. The gist of the method: as §1
Another assay relates to HepG2-ACTB-RAB5A. Described as above. The method in brief:
as §1

The subject of another assay is HepG2-CANX-COX4. Described as above. The gist of the method:
as §1

Assay [7] concerns HepG2-GM130-SQSTM1. The description is as above. The gist of the method:
as §1

A further assay relates to HepG2-TP53BP1-CLTA. Described as above. The method in brief: as §1
Assay [8] has as its system HepG2-TUBA1B-RELA. The description is as above. The method in brief:
as §1

For a further assay, the system named is WPMY1-ACTB-RAB5A. The description is as above. The method in brief: as §1
Another assay deals with WPMY1-CANX-COX4. Described as above. The method in brief:
as §1

Assay [9] deals with WPMY1-GM130-SQSTM1. Described as above. The method in brief:
as §1

The test system of assay [10] is WPMY1-TP53BP1-CLTA. The description is as above. The method in brief:
as §1

A further assay has as its system WPMY1-TUBA1B-RELA. Described as above. The method in brief:
as §1

Some results are limits rather than exact numbers.

Consider `CN1C[C@H](C(=O)N[C@]2(C)O[C@@]3(O)[C@@H]4CCCN4C(=O)[C@H](Cc4ccccc4)N3C2=O)C=C2c3cccc4[nH]cc(c34)C[C@H]21` [ergotamine], for which the “lowest phenotypically active concentration” value came out at 3 µM in the assay with A549-GM130-SQSTM1 [1]; 3 µM in the assay with HepG2-GM130-SQSTM1 [2]; 9 µM in the assay with HepG2-TUBA1B-RELA [3]; 3 µM in the assay on WPMY1-GM130-SQSTM1 [4]; 3 µM with WPMY1-TP53BP1-CLTA [5]. Moreover, the phenotypically active in the assay with A549-ACTB-RAB5A, in the assay with A549-CANX-COX4, with A549-GM130-SQSTM1 [6], in the assay on A549-TP53BP1-CLTA, with A549-TUBA1B-RELA and with HepG2-ACTB-RAB5A was 1 (active) each time. Also, the phenotypically active with HepG2-CANX-COX4, in the assay on HepG2-GM130-SQSTM1 [7], in the assay on HepG2-TP53BP1-CLTA, in the assay on HepG2-TUBA1B-RELA [8], with WPMY1-ACTB-RAB5A and in the assay on WPMY1-CANX-COX4 was 1 (active) throughout. The phenotypically active with WPMY1-GM130-SQSTM1 [9], with WPMY1-TP53BP1-CLTA [10] and in the assay on WPMY1-TUBA1B-RELA was 1 (active) each time.

With `COc1ccc(N(C(=O)Oc2c(C)cccc2C)c2ccnc(Nc3ccc(N4CCN(C)CC4)cc3)n2)c(OC)c1`, the “lowest phenotypically active concentration” value with A549-GM130-SQSTM1 [1] is 1 µM; in the assay on HepG2-GM130-SQSTM1 [2], 3 µM; in the assay on HepG2-TUBA1B-RELA [3], no more than 0.3 µM; in the assay on WPMY1-TP53BP1-CLTA [5] it was 3 µM. Besides, the phenotypically active in the assay with A549-ACTB-RAB5A, in the assay on A549-CANX-COX4, in the assay on A549-GM130-SQSTM1 [6], in the assay with A549-TP53BP1-CLTA, with A549-TUBA1B-RELA and in the assay on HepG2-ACTB-RAB5A was 1 (active) throughout. The phenotypically active in the assay on HepG2-CANX-COX4 was 1 (active); in the assay with HepG2-GM130-SQSTM1 [7], 1 (active); with HepG2-TP53BP1-CLTA it was 1 (active); with HepG2-TUBA1B-RELA [8] it was 1 (active); in the assay with WPMY1-ACTB-RAB5A, 1 (active); with WPMY1-CANX-COX4, 0 (inactive). Besides, the phenotypically active with WPMY1-GM130-SQSTM1 [9] was 0 (inactive); in the assay on WPMY1-TP53BP1-CLTA [10] it was 1 (active); in the assay with WPMY1-TUBA1B-RELA, 0 (inactive).

As for `N#CC(C#N)=NNc1ccc(OC(F)(F)F)cc1`, the “lowest phenotypically active concentration” value in the assay on A549-GM130-SQSTM1 [1] was 3 µM; in the assay with HepG2-GM130-SQSTM1 [2], 9 µM; in the assay on HepG2-TUBA1B-RELA [3], 9 µM; in the assay with WPMY1-GM130-SQSTM1 [4] it was 9 µM; in the assay with WPMY1-TP53BP1-CLTA [5], 3 µM. In addition, the phenotypically active in the assay with A549-ACTB-RAB5A, with A549-CANX-COX4, in the assay on A549-GM130-SQSTM1 [6], with A549-TP53BP1-CLTA, in the assay with A549-TUBA1B-RELA and with HepG2-ACTB-RAB5A was 1 (active) throughout. In addition, the phenotypically active in the assay with HepG2-CANX-COX4, with HepG2-GM130-SQSTM1 [7], with HepG2-TP53BP1-CLTA, in the assay with HepG2-TUBA1B-RELA [8], in the assay with WPMY1-ACTB-RAB5A and in the assay with WPMY1-CANX-COX4 was 1 (active) each time. Further, the phenotypically active in the assay on WPMY1-GM130-SQSTM1 [9], in the assay with WPMY1-TP53BP1-CLTA [10] and with WPMY1-TUBA1B-RELA was 1 (active) throughout.

Consider `C/C=C(/C)C(=O)O[C@H]1C(C)=C2[C@H]([C@@H]1OC(=O)CCCCCCC)[C@@](C)(OC(C)=O)C[C@H](OC(=O)CCC)[C@@]1(O)[C@H]2OC(=O)[C@@]1(C)O` [Thapsigargin], for which the “lowest phenotypically active concentration” value in the assay with A549-GM130-SQSTM1 [1], in the assay with HepG2-GM130-SQSTM1 [2], in the assay on HepG2-TUBA1B-RELA [3], with WPMY1-GM130-SQSTM1 [4] and in the assay with WPMY1-TP53BP1-CLTA [5] was no more than 0.3 µM each time. Besides, the phenotypically active in the assay with A549-ACTB-RAB5A, with A549-CANX-COX4, with A549-GM130-SQSTM1 [6], in the assay on A549-TP53BP1-CLTA, in the assay on A549-TUBA1B-RELA and in the assay on HepG2-ACTB-RAB5A was 1 (active) throughout. Further, the phenotypically active with HepG2-CANX-COX4, in the assay on HepG2-GM130-SQSTM1 [7], in the assay on HepG2-TP53BP1-CLTA, in the assay on HepG2-TUBA1B-RELA [8], in the assay on WPMY1-ACTB-RAB5A and in the assay on WPMY1-CANX-COX4 was 1 (active) each time. Further, the phenotypically active with WPMY1-GM130-SQSTM1 [9], in the assay with WPMY1-TP53BP1-CLTA [10] and in the assay with WPMY1-TUBA1B-RELA was 1 (active) in each case.

As to `CC[C@@H]1C=CC=CC[C@H](C)[C@@H](O)[C@](C)(O)C(=O)[C@H](C)[C@@H](O)[C@H](C)C(=O)[C@H](C)[C@@H](O)[C@H](C)C=CC(=O)O[C@H]2[C@@H](C)[C@@H](CC1)O[C@@]1(CC[C@@H](C)[C@@H](C[C@H](C)O)O1)[C@@H]2C` [Oligomycin A], the “lowest phenotypically active concentration” value in the assay with A549-GM130-SQSTM1 [1], in the assay with HepG2-GM130-SQSTM1 [2] and in the assay on HepG2-TUBA1B-RELA [3] was no more than 0.3 µM each time. Further, the phenotypically active in the assay with A549-ACTB-RAB5A, in the assay with A549-CANX-COX4, in the assay with A549-GM130-SQSTM1 [6], in the assay with A549-TP53BP1-CLTA, in the assay with A549-TUBA1B-RELA and in the assay with HepG2-ACTB-RAB5A was 1 (active) throughout. Moreover, the phenotypically active in the assay with HepG2-CANX-COX4 is 1 (active); with HepG2-GM130-SQSTM1 [7], 1 (active); in the assay on HepG2-TP53BP1-CLTA, 1 (active); in the assay on HepG2-TUBA1B-RELA [8] it was 1 (active); with WPMY1-ACTB-RAB5A, 0 (inactive); in the assay on WPMY1-CANX-COX4, 1 (active). The phenotypically active in the assay on WPMY1-GM130-SQSTM1 [9], in the assay with WPMY1-TP53BP1-CLTA [10] and in the assay with WPMY1-TUBA1B-RELA was 0 (inactive) each time.
